Screens: PubChem, National Center for Advancing Translational Sciences (NCATS)
JMJD2A Tudor: inhibitors of human JMJD2A Tudor domain; AlphaScreen JMJD2A-Tudor / H3K4me3 peptide binding; Potency, µM (top dose mostly 114 µM), usual class: inhibitors; 390,000 tested, 4.4% active; AID 504339; further: nearly all actives have a fitted effect of over 50% in size
L3MBTL1 block: inhibitors of human L3MBTL1; Q9Y468; AlphaScreen L3MBTL1–H3K9me1 peptide binding; Potency, µM (highest dose often 57.1 µM), hits mostly inhibitors; 230,000 tested, 0.66% active; further: nearly all actives have a fitted effect of over 60% in size
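Read-out is AlphaScreen signal from streptavidin donor and nickel chelate acceptor beads (10 ug/mL final each) bridging L3MBTL1 (50 nM) and biotinylated K9-monomethylated H3(1-15) peptide (75 nM), after 30 min compound exposure at room temperature.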
PI5P4Ka inh: PI5P4K alpha (human) kinase inhibition; P48426; PI5P4Kalpha enzyme, ADP-Glo luminescence, 60 min; stronger effect = lower value; max response, %; 330,000 tested, 1.2% active; AID 652105; active means max response of -50% or lower; inconclusive means between -30% and -50%; inactive means -30% or higher; further: value at the top dose of about 77 µM
Target sequence (P48426 whole entry, looked up): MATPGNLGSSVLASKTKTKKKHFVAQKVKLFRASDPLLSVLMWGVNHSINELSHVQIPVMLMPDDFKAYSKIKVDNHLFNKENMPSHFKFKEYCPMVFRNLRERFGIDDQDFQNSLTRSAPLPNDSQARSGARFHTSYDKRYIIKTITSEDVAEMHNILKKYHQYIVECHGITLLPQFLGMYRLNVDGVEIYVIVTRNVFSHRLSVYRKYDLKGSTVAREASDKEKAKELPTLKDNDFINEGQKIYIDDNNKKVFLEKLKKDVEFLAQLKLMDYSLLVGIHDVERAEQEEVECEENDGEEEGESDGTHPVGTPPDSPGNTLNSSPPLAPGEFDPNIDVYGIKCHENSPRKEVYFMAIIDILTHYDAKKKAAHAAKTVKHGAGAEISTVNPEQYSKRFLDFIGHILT
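qHTS, 1536-well: enzyme/substrate mix, compound by pin tool, 5 microM ATP final; RT 60 min; ADP-Glo reagents 1 (45 min) then 2 (30 min); luminescence.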
BAZ2B block: BAZ2B (human) inhibition | Q9UIF8 | AlphaScreen BAZ2B-H3K14Ac peptide displacement | Potency, µM (highest dose often 114 µM), most hits filed as inhibitors | 360,000 tested, 4.4% active; further: nearly all actives have a fitted effect of over 60% in size
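Compounds, titrated to a top concentration of 110 uM, were incubated 30 min at room temperature with preformed BAZ2B/acetyl-K14 H3 peptide complex (50 nM each). Proximity signal was measured by AlphaScreen after 20 min with beads.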
KDM4E inh: inhibitors of human JMJD2E histone demethylase | B2RXH2 | JMJD2E catalytic domain, FDH-coupled NADH fluorescence (FDH is formaldehyde dehydrogenase) | Potency, µM (highest dose often 57.1 µM), hits mostly inhibitors | 230,000 tested, 1.6% active | AID 2147; active means well fitted inhibition curve with a large enough effect, not every such curve was filed as active; inconclusive means small, poorly fitted or top-dose-only effect, or another doubt; inactive means no such curve, though single readings can be large or run the other way; further: nearly all actives have a fitted effect of over 50% in size
HP1b binding inh: inhibitors of HP1-beta chromodomain binding to methylated histone tails; P83916; AlphaScreen HP1-beta / biotin-H3K9me3 peptide binding; Potency, µM (series often up to 114 µM), actives largely listed as inhibitors; 390,000 tested, 0.56% active; AID 540317; further: nearly all actives have a fitted effect of over 70% in size
Target sequence (P83916 whole entry, looked up): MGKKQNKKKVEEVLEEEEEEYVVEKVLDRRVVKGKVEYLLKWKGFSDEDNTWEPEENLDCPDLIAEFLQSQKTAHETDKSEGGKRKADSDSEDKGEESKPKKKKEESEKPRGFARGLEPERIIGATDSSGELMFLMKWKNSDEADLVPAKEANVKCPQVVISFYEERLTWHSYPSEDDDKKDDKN
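AlphaScreen: HP1-beta (50 nM) preformed 30 min with biotin-H3(1-18)K9me3 peptide (50 nM) in PBS pH 7.4, 0.01% Tween-20. Compound added for 30 min at RT, then streptavidin donor/nickel chelate acceptor beads (10 ug/mL) for 30 min.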
A number is an active result; i = inactive; ? = inconclusive; nt = not tested or not shown; [ ] = remark or other dose. Sampled rows, rich in hits. Any-hit rate of the full collection: about 5.7%. Unless noted, the call rests on the fitted dose curve; in most records, active means well fitted inhibition curve with a large enough effect; inconclusive means small, poorly fitted or top-dose-only effect; inactive means no such curve, though single readings can be large or run the other way.

SMILES	JMJD2A Tudor	L3MBTL1 block	PI5P4Ka inh	BAZ2B block	KDM4E inh	HP1b binding inh
CCCCCNCC(=O)Nc1cccc(C(=O)Nc2cccc(C(F)(F)F)c2)c1	5µM	i	i	?	?	?
Cc1ccc(CNC(=O)C(=O)NCC(c2cccnc2)N2CCN(c3ccccc3F)CC2)cc1 (configuration not stated)	i	nt	nt	i	nt	i
O=C(NCc1ccco1)C(=O)c1c[nH]c2ccccc12	i	i	i	?	i	i
COc1ccc(C(=O)NCC(=O)N2CCN(c3ncccn3)CC2)cc1OC	i	i	i	i	nt	i
CCN(CC)c1ccc(/C=N/N2C(C)CCCC2C)c(O)c1 (configuration not stated)	?	nt	i	44.7µM	nt	i
O=C(NC(=S)Nn1cnnc1)c1ccc(F)cc1Cl	i	nt	-53.6	?	nt	?
Cc1cc(O)c2c(c1)C(=O)c1cccc(O)c1C2=O	nt	i	nt	i	?	nt
Cc1cc(C)cc(NC(=O)C2CCN(C(=O)[C@@H]3Cc4ccccc4CN3)CC2)c1	22µM	nt	i	?	nt	i
O=C(ONc1ccc(N=NC(=O)c2ccccc2O)cc1)c1ccccc1	?	i	-58	10µM	i	i
Fc1ccc(-c2nn3c(C4COc5ccccc5O4)nnc3s2)cc1 (configuration not stated)	?	i	nt	i	i	?
O=C1CSC(=S)N1N=Cc1c(O)ccc2ccccc12	50µM	nt	-73	nt	nt	?
Cc1ccc(C2C(C(=O)O)c3ccccc3C(=O)N2C)c(C)c1 (configuration not stated)	i	i	i	i	i	i
CCOc1ccc(NC(=O)C2CCN(c3nc4ccccc4[nH]3)CC2)cc1	i	nt	nt	i	nt	i
Clc1ccc(-c2nc3cnccn3c2Nc2ccc3c(c2)OCO3)cc1	50µM	i	i	45µM	i	?
COc1ccc(-c2[nH]c(-c3ccc(O)cc3)nc2-c2ccccc2)cc1	63µM	nt	nt	10µM	nt	i
Cc1cn(C)c(CC(=O)N2CCN(c3ccccc3F)CC2)c1C(=O)O	i	nt	nt	i	nt	i
Cc1cc(=O)[nH]c(SC(C)C(=O)Nc2cccc3ccccc23)n1 (configuration not stated)	i	nt	i	i	nt	i
O=C(CN(Cc1ccccc1F)C(=O)c1csnn1)NCc1ccc2c(c1)OCO2	i	nt	i	i	nt	i
C#CCOCCOCCOCCNc1nc(N2CCN(C(=O)C([C@@H](C)O)n3cc([C@@H](N)CCCCN)nn3)CC2)nc(N2CCN(C(=O)[C@H](CCC(=O)O)n3cc([C@@H](N)CCCCN)nn3)CC2)n1 (some centres not stated)	?	i	i	nt	nt	i
CC1CN(CCCCSc2ccc(Cl)cc2)CC(C)O1 (configuration not stated)	18µM	i	i	?	nt	?
CC(C)C1CC(CCNCc2ccc(N(C)C)cc2)(c2ccccc2)CCO1 (configuration not stated)	32µM	i	i	25µM	i	?
COc1ccc(C(=O)c2ccc(O)cc2)c(O)c1O	nt	nt	nt	nt	16µM	nt
COc1ccccc1C(=O)Nc1cccc(OCc2cc(=O)n3c4c(sc3n2)CCCC4)c1	i	nt	nt	i	nt	i
CN(C)CCCN1c2ccccc2Sc2ccc(C(F)(F)F)cc21	?	i	i	32µM	i	i
Cc1ccc(CNC(=O)c2c(O)nc3ccccn3c2=O)cc1	i	nt	nt	i	nt	i
SMILES	JMJD2A Tudor	L3MBTL1 block	PI5P4Ka inh	BAZ2B block	KDM4E inh	HP1b binding inh
COc1ccc(OC)c(Nc2nc(-c3sc(C)nc3C)cs2)c1	39.8µM	i	i	31.6µM	i	?
Nc1[nH]nc2c1NN(c1ccc(Cl)cc1Cl)N2	i	i	i	25µM	i	i
CC1CCc2c(sc(NC(=O)CCCOc3ccc(C(C)(C)C)cc3)c2C(N)=O)C1 (configuration not stated)	i	nt	nt	i	nt	i
CCCCN(C)CCn1c(=S)[nH]c2ccc(N3CCOCC3)cc2c1=O	28µM	i[11.4 µM]	nt	i	?	i
Cc1nc2ccc(NC(=S)N3CCCC3)cc2nc1C	i	i	i	i	?	i
O=C(Nc1ccc(F)cc1)C(=O)C1C(=O)Nc2ccccc21 (configuration not stated)	i	i	i	i	i	i
O=C(c1cccc([N+](=O)[O-])c1)N1CCN(c2ccc(Nc3ccccc3)nn2)CC1	i	nt	nt	i	nt	i
CCOc1ccc(NC(=O)[C@H]2O[C@@H]3OC(C)(C)O[C@@H]3[C@H]3OC(C)(C)O[C@H]32)cc1	i	nt	nt	i	nt	i
N#CC(c1ccc(Cl)cc1)c1ccc2c(C(F)(F)F)cc(C(F)(F)F)nc2n1 (configuration not stated)	50µM	nt	i	32µM	i	8.9µM
CN1CCN(CCC(=O)N/N=C/c2ccccc2F)CC1	i	nt	i	i	i	i
Oc1ccc(/C=N/Nc2nc(-c3cccnc3)nc3ccccc23)c(O)c1	i[11.4 µM]	i	i	i	22.4µM	i
Nc1ccc2c(c1)OC1(CCCCC1)O2	56.2µM	nt	i	?	?	?
CCCn1nc(C(=O)NNC(=O)C2CSC3(C)CCC(=O)N23)c2ccccc2c1=O (configuration not stated)	i	i	i	i	nt	i
Clc1nssc1=Nc1ccc(Br)cc1	25µM	nt	-57	22µM	11µM	32µM
O=C(O)c1cc(O)ccc1O	i	nt	i	nt	nt	i
CC(=O)N1CCc2cc(S(=O)(=O)CCC(=O)Nc3ccccc3F)ccc21	50µM	nt	i	i	nt	i
Brc1ccccc1CN1CCN(Cc2c[nH]c3ccccc23)CC1	0.79µM	nt	i	nt	nt	40µM
O=C(O)c1ccc(NC(=S)NC(=O)c2ccc(-c3ccccc3)cc2)cc1	?	nt	-54.6	?	i	?
COC(=O)CCCC1=CC2=C(c3ccccc3)C(=O)C(C)(OC(=O)C3CCCC3)C(=O)C2=CN1Cc1ccco1 (configuration not stated)	?	nt	i	71µM	18µM	i
CC1=NN(c2ccc(C)cc2C)C(=O)C1C(c1ccccc1)C1C(=O)N(c2ccc(C)cc2C)N=C1C (configuration not stated)	?	i	i	56µM	i	i
Cc1cccc(C)c1Nc1c(-c2ccccn2)nc2ccc(Cl)cn12	?	nt	nt	?	nt	i
O=C(CNCc1ccc(Cl)cc1)Nc1ccc(C(=O)N2CCCCC2)cc1	1.1µM	nt	i	56µM	nt	45µM
COc1cccc(CNC(=O)CCCn2c(=O)c3cccn3c3ccc(F)cc32)c1OC	i	nt	nt	i	nt	i
CC1CN(CCCCOc2ccc(F)cc2)CC(C)O1 (configuration not stated)	?	i[11.4 µM]	i	50µM	?	50µM
CCc1ccc(C(=O)c2cn(CC(=O)Nc3cccc(OC)c3)c3ccc(OC)cc3c2=O)cc1	11.2µM	i	nt	50.1µM	nt	i
C=CCn1c(=O)c(CCC(=O)Nc2ccc(N3CCOCC3)cc2)nc2cc(C(F)(F)F)ccc21	35µM	nt	-53	i	nt	i
CC(C)(C)OC(=O)NCCCCC1=CC2=CC(=O)C(C)(O)C(=O)C2=CO1 (configuration not stated)	?	nt	-80.5	nt	i	i
COC(=O)c1c(NC(=O)c2nc(SCc3ccccc3C)ncc2Cl)sc2c1CCCC2	i	nt	nt	i	nt	i
O=c1c2ccccc2n(Cc2cccc(Cl)c2)c(=O)n1CCc1ccccc1	i	nt	nt	i	nt	i
COc1ccc(C(O)P(=O)(OC(C)C)c2ccc(N(C)C)cc2)c(OC)c1 (configuration not stated)	22µM	nt	i	i	nt	i
